This is an account of results in PubChem BioAssay (NCATS).

Results filed as inconclusive are left out. The source made the active and inactive calls. Unless noted, calls come from the whole dose curve.

The target in assay [1] is Bile acid receptor (Homo sapiens) (UniProt Q96RI1). The assay is described as follows: qHTS assay for small molecule antagonists of farnesoid X receptor signaling (AID 588526). Note: % is set by controls: 0 for no effect and ±100 for the full control effect. The essentials: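 Concentration-response titrations were fitted to the Hill equation for half-maximal inhibition and maximal response, with data normalised to 50 uM chenodeoxycholic acid and DMSO control wells. Cells: FXR-UAS-bla HEK293T, dialyzed FBS.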
Sequence of Bile acid receptor (Homo sapiens) (Q96RI1 whole entry, looked up): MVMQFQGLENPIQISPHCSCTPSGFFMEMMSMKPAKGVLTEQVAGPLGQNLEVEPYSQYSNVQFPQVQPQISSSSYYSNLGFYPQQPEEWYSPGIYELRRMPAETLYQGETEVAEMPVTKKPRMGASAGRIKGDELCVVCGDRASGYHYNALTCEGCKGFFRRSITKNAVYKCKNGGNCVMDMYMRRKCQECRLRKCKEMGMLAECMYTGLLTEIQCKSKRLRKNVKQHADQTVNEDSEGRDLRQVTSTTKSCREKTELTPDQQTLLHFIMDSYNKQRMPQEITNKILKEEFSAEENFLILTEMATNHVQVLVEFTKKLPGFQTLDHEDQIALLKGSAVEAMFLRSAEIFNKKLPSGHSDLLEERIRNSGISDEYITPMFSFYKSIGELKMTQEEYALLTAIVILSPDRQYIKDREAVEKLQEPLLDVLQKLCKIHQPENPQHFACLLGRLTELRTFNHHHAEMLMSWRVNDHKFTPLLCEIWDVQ
(In qHTS, concentration-response curves come from the screen itself.)

For assay [2], the target named is Peroxisome proliferator-activated receptor gamma (Homo sapiens) (UniProt P37231). The assay is described as follows: qHTS assay for small molecule agonists of peroxisome proliferator-activated receptor gamma signaling (AID 588536; active = well fitted curve in the direction sought with a large enough effect in the signal ratio, with a control signal flat, not every such curve was filed as active; the % refers to the signal ratio;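 note: 0% = DMSO basal wells and 100% = rosiglitazone at 2 µM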). The essentials:
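HEK293 UAS-bla reporter line, 1% charcoal/dextran FBS; titration, 16 h, 37 C; CCF4 loading 2 h RT; fluorescence 460/530 nm. Normalized to rosiglitazone 2 uM = 100%, DMSO = 0%.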

Assay [3] can be described thus: qHTS assay for small molecule agonists of retinoid X receptor alpha signaling (AID 588544).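 For activation: 0% = DMSO basal wells and 100% = reference agonist.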 Particulars: HEK293T RXRa-UAS-bla, beta-lactamase reporter, 18 h; 530 nm emission.
Assay [4] deals with Retinoic acid receptor RXR-alpha (Homo sapiens) (UniProt P19793). Described as above.
Sequence of Retinoic acid receptor RXR-alpha (Homo sapiens) (P19793 whole entry, looked up): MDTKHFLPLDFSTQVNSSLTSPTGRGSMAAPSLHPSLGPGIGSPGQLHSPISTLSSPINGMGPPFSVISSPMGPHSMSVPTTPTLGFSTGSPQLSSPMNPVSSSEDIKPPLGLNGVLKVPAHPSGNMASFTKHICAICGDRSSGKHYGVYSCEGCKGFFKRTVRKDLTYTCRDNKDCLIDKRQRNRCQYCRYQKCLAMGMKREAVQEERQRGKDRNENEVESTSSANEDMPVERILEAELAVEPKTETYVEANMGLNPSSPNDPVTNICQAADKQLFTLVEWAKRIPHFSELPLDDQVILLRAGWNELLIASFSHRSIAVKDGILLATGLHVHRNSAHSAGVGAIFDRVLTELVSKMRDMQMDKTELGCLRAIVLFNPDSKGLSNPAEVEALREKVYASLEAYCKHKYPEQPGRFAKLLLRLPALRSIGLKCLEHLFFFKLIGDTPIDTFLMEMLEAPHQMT
In assay [5] the target is Thyroid hormone receptor beta (Homo sapiens) (UniProt P10828). The assay is described as follows: qHTS assay for small molecule agonists of thyroid hormone receptor beta signaling (AID 588545). The essentials: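 Agonist activity was read as beta-lactamase CCF4 fluorescence (405 ex, 460/530 em), scaled between DMSO (0%) and 10 nM T3 (100%), then Hill-fitted for EC50 and efficacy. HEK 293 TR-UAS-bla cells in 2% charcoal/dextran FBS medium were exposed 18 h at 37 C.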
Sequence of Thyroid hormone receptor beta (Homo sapiens) (P10828 whole entry, looked up): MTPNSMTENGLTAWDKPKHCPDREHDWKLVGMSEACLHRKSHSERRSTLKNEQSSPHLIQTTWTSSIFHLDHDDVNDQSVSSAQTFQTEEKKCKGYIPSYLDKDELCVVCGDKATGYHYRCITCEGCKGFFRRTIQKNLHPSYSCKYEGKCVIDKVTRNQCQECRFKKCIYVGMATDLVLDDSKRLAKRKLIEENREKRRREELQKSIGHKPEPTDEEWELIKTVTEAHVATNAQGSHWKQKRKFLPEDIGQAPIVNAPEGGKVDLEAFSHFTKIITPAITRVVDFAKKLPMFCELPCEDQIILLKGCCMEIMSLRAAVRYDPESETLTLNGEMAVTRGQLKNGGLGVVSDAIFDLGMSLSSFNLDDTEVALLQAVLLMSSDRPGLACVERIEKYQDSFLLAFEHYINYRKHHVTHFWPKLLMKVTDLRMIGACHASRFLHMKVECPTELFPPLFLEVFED

Assay [6] in a line: qHTS assay for small molecule antagonists of retinoid X receptor alpha signaling (AID 588546; active = well fitted inhibition curve with a large enough effect in the signal ratio, with a control signal flat, not every such curve was filed as active; the % refers to the signal ratio;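 note: cells stimulated with 9-cis-retinoic acid as agonist; % is set by controls: 0 for no effect and ±100 for the full control effect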). The following applies: HEK293T RXRa-UAS-bla, beta-lactamase ratio, antagonist mode; measured here: W530 green channel, cytotoxicity proxy. The essentials:
(§1)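 Beta-lactamase reporter inhibition, read as CCF4 fluorescence ratio (ex 405, em 460/530 nm) after 2 h at RT. HEK293T UAS-bla cells, 2500/well, were stimulated with 9-cis-RA at 500 or 100 nM final alongside test compound for 18 h at 37 C.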

Assay [7] concerns the target Thyroid hormone receptor beta (Homo sapiens) (UniProt P10828). Briefly: qHTS assay for small molecule antagonists of thyroid hormone receptor beta signaling (AID 588547; active = well fitted inhibition curve with a large enough effect in the signal ratio, with a control signal flat, not every such curve was filed as active; the % refers to the signal ratio;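 note: cells stimulated with 0.4 nM T3 agonist during compound exposure; series mostly up to about 77 µM; % is set by controls: 0 for no effect and ±100 for the full control effect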). Particulars: TR-UAS-bla HEK293, beta-lactamase ratio, antagonist mode, 18 h. The essentials: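 TR-UAS-bla GripTite HEK293 cells in 2% charcoal/dextran FBS medium were preincubated 4 h at 37 C, given compound (0.59 nM to 92 uM) plus 0.4 nM T3 (final) for 18 h, then CCF4 for 2 h at RT; Hill fit gave IC50.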

Assay [8] has as its target Voltage-gated inwardly rectifying potassium channel KCNH2 (Homo sapiens) (UniProt Q12809). Briefly: qHTS Assay for Small Molecule Inhibitors of the Human hERG Channel Activity (AID 588834; active = well fitted inhibition curve with a large enough effect;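 note: top concentration of the series differs between compounds; % is set by controls: 0 for no effect and ±100 for the full control effect; lower thallium flux fluorescence means stronger hERG block; nearly all actives have a fitted effect of over 50% in size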). The essentials:
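Kinetic FDSS fluorescence; U2OS + hERG BacMam (~100 virus particles/cell); FluxOR Tl+ flux; ~10 min cpd; AC50 (Hill).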

The nature of assay [9]: qHTS assay for small molecule activators of the p53 signaling pathway (AID 651743; active = well fitted activation curve with a large enough effect in the signal ratio, not every such curve was filed as active; the % refers to the signal ratio; note: series mostly up to about 92 µM; % of control where 0% means no effect). The following applies: HCT-116 p53RE-bla, beta-lactamase FRET ratio, 16 h; stronger effect = higher value. The essentials:
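p53RE-bla HCT-116 cells with a stably integrated beta-lactamase reporter under p53 response elements were plated, rested 5 hours at 37 C/5% CO2, then exposed to compounds in DMSO for 16 hours at 37 C. LiveBLAzer B/G FRET substrate was read after 2 hours at room temperature.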

Assay [10] has as its target Glucocorticoid receptor (Homo sapiens) (UniProt P04150). Briefly: qHTS assay for small molecule antagonists of glucocorticoid receptor signaling (AID 588533; active = well fitted inhibition curve with a large enough effect in the signal ratio, with a control signal flat, not every such curve was filed as active; the % refers to the signal ratio). The essentials:
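Antagonist-mode qHTS: compound titrations added to GRE-bla HeLa cells, then dexamethasone 2 nM final; 18 h, 37 C. CCF4 FRET fluorescence normalized to dexamethasone and DMSO; IC50 from Hill fit.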

A short description of assay [11]: qHTS assay for small molecule antagonists of peroxisome proliferator-activated receptor delta signaling (AID 588535; active = well fitted inhibition curve with a large enough effect in the signal ratio, with a control signal flat, not every such curve was filed as active; the % refers to the signal ratio;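 for max response: cells co-treated with a PPAR-delta agonist as stimulator during compound exposure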). Particulars: HEK293T PPARd-UAS-bla, beta-lactamase FRET ratio, 18 h; 460 nm channel. The essentials: (§2)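 GeneBLAzer PPAR-delta-UAS-bla HEK293T cells in medium with 2% charcoal/dextran FBS were preincubated 5 hrs at 37 C, then given compounds, incubated 18 hrs at 37 C, and read by CCF4 beta-lactamase fluorescence; IC50 from Hill fits.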

The target of assay [12] is Peroxisome proliferator-activated receptor gamma (Homo sapiens) (UniProt P37231). The assay is described as follows: qHTS assay for small molecule antagonists of peroxisome proliferator-activated receptor gamma signaling (AID 588537; active = well fitted inhibition curve with a large enough effect in the signal ratio, with a control signal flat, not every such curve was filed as active; the % refers to the signal ratio;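 note: reporter cells co-stimulated with 50 nM rosiglitazone agonist during compound treatment; % of control where 0% means no effect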). The essentials: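 PPAR-gamma-UAS-bla HEK293 cells (3000/well, 1% charcoal/dextran-stripped FBS) were preincubated 6-6.5 h at 37 C, given titrated compounds, then stimulated with 50 nM rosiglitazone for 16 h. Beta-lactamase activity was read with CCF4 dye; IC50 came from Hill fits.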
Sequence of Peroxisome proliferator-activated receptor gamma (Homo sapiens) (P37231 whole entry, looked up): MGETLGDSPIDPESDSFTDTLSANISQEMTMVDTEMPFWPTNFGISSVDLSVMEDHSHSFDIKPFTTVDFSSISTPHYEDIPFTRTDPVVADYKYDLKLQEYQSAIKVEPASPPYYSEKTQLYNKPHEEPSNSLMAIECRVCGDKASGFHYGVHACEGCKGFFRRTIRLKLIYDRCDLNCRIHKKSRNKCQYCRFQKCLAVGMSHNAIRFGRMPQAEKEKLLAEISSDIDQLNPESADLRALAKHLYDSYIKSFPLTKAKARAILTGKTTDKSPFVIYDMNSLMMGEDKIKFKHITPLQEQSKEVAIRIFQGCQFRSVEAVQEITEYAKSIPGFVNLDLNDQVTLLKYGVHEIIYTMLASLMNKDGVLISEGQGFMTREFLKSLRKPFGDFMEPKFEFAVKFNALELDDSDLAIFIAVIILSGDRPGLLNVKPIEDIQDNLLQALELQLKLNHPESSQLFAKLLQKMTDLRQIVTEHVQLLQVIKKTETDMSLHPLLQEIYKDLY

The target of assay [13] is Vitamin D3 receptor (Homo sapiens) (UniProt P11473). The assay is described as follows: qHTS assay for small molecule antagonists of vitamin D receptor signaling (AID 588541). The essentials: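 VDR-UAS-bla HEK293T cells (2000/well, 2% charcoal-stripped FBS) were treated with titrated compounds plus 1-alpha,25-dihydroxyvitamin D3 (50 nM or 3 nM final) for 16 h at 37 C. CCF4 beta-lactamase fluorescence was read; Hill fits gave IC50.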
Sequence of Vitamin D3 receptor (Homo sapiens) (P11473 whole entry, looked up): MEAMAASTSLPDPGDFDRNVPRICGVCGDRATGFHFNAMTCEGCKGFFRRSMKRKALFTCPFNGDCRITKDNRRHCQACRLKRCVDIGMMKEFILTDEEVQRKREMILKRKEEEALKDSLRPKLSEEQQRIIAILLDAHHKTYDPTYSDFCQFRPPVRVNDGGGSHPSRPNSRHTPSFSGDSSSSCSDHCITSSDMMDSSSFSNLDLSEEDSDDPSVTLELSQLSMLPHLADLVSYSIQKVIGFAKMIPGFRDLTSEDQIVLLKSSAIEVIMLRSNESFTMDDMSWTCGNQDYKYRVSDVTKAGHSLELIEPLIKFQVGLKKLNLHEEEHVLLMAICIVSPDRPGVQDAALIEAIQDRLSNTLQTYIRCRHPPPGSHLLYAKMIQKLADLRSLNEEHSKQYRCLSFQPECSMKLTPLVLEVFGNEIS

For assay [14] the target is unchanged. The assay is described as follows: qHTS assay for small molecule agonists of vitamin D receptor signaling (AID 588543).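 Note: 0% = DMSO basal and 100% = reference agonist control.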 The essentials:
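Agonist-mode beta-lactamase reporter: HEK293T VDR-UAS-bla cells in charcoal-stripped 2% FBS, compound series 16 h 37 C, CCF4 2 h RT. EC50 from Hill fit, scaled against DMSO and 50 nM calcitriol control.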

In assay [15] the target is Retinoic acid receptor RXR-alpha (Homo sapiens) (UniProt P19793). The assay is described as follows: qHTS assay for small molecule antagonists of retinoid X receptor alpha signaling (AID 588546).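 Note: cells stimulated with 9-cis-retinoic acid as agonist; % is set by controls: 0 for no effect and ±100 for the full control effect.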 The following applies: HEK293T RXRa-UAS-bla, beta-lactamase ratio, antagonist mode. The essentials: as §1
A short description of assay [16]: qHTS assay for small molecule agonists of the antioxidant response element (ARE) signaling pathway (AID 651741; active = well fitted activation curve with a large enough effect in the signal ratio; the % refers to the signal ratio; note: % of control where 0% means no effect). The essentials:
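ARE-bla HepG2 cells (beta-lactamase reporter under ARE control) were plated at 2,000 cells/well, preincubated 5 h at 37 C/5% CO2, then treated with DMSO-dissolved compounds for 16 h at 37 C; LiveBLAzer B/G FRET substrate added, fluorescence read after 2 h at room temperature.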

Assay [17] in a line: qHTS assay for small molecule activators of the nuclear factor-kappa B (NF-kB) signaling pathway (AID 651749; active = well fitted activation curve with a large enough effect in the signal ratio; the % refers to the signal ratio; note: series mostly up to about 77 µM; % of control where 0% means no effect). The following applies: NF-kB-bla ME-180 cells, beta-lactamase FRET ratio, 16 h; stronger effect = higher value. The essentials: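 ME-180 cells stably carrying a beta-lactamase reporter under an NF-kB response element were exposed to compound or DMSO vehicle for 16 hr at 37C, 5% CO2. Pathway activation was read by FRET, since reporter expression disrupts FRET.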

For assay [18], the target named is Peroxisome proliferator-activated receptor delta (Homo sapiens) (UniProt Q03181). The assay is described as follows: qHTS assay for small molecule antagonists of peroxisome proliferator-activated receptor delta signaling (AID 588535).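 For max response: cells co-treated with a PPAR-delta agonist as stimulator during compound exposure.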 The essentials:
as §2

Sequence of Peroxisome proliferator-activated receptor delta (Homo sapiens) (Q03181 whole entry, looked up): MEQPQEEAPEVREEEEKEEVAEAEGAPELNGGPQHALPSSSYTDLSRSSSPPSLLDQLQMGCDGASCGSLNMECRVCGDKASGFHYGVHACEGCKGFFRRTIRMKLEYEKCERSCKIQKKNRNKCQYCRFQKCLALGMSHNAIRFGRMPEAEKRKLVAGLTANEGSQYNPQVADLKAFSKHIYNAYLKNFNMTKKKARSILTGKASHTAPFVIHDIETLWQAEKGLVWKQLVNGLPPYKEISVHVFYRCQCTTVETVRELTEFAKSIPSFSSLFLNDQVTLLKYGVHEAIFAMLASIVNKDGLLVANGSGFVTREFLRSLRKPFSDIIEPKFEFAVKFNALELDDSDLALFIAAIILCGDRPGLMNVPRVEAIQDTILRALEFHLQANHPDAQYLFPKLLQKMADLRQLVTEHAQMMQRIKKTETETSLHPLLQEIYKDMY
Sequence of Voltage-gated inwardly rectifying potassium channel KCNH2 (Homo sapiens) (Q12809 whole entry, looked up): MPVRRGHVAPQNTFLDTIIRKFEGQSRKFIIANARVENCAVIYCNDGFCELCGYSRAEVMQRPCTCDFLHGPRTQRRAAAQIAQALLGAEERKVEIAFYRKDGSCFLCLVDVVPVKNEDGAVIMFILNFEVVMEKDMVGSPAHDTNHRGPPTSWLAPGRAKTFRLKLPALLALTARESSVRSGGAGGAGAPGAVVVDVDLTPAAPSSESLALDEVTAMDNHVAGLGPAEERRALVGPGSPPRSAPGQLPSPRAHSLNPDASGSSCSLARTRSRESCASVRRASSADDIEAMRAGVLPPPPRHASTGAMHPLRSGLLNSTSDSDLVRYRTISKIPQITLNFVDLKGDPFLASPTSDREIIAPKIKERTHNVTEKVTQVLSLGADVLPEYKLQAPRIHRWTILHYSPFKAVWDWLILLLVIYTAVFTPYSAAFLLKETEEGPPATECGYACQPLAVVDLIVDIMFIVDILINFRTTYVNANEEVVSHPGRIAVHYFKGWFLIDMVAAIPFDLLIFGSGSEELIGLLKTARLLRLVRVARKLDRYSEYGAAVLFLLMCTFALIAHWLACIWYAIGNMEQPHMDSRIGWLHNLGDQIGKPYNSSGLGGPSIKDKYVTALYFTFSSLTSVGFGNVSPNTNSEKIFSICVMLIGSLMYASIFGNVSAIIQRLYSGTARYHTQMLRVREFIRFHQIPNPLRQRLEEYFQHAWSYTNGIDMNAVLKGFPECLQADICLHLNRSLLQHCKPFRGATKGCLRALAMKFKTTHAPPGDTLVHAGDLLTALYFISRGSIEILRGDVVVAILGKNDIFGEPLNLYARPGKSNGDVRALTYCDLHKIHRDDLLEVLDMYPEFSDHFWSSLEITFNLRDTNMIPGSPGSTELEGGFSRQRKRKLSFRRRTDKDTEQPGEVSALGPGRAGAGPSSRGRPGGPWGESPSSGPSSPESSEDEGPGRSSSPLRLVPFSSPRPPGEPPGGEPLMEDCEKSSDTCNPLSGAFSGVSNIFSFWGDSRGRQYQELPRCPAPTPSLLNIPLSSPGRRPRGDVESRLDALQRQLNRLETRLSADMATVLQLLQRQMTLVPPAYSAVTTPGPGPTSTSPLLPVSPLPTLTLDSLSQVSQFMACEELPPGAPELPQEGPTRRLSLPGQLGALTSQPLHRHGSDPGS
Sequence of Glucocorticoid receptor (Homo sapiens) (P04150 whole entry, looked up): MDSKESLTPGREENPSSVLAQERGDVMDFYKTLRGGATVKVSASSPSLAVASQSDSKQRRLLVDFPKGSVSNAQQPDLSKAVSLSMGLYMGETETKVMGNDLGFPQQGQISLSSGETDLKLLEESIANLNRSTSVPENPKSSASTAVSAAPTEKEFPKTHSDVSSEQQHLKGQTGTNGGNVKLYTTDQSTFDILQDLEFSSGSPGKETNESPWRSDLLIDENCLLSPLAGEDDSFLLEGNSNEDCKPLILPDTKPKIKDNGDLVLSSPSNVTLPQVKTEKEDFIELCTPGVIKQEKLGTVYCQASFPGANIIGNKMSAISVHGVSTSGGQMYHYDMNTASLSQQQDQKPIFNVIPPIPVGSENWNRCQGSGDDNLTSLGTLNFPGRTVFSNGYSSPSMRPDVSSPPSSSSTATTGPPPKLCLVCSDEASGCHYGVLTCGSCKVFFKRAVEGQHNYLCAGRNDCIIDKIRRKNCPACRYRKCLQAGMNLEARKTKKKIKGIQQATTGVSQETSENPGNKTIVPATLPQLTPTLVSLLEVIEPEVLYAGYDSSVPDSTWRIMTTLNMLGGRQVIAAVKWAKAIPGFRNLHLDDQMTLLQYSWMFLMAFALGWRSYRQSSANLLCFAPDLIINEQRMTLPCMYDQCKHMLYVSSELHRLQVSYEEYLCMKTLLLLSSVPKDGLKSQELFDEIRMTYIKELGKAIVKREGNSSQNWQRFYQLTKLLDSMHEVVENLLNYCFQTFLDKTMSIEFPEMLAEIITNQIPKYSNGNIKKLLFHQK

Regarding `Cc1ccc(C(=O)O)cc1`, the result in assay [1], in assay [2], in [4] and in assay [5] was inactive. Besides, the max response in assay [3] was 4.67%; in [6], -2.83%. Besides, in assay [7], the activity change % (negative = inhibition) was 18.4% (inactive). In assay [8], the Potency result was “inactive”. The activation in [9] is -5.46% (inactive).
Turning to `O=[N+]([O-])c1ccc(CCO)cc1`, the molecule was called inactive in [1], in assay [10], in assay [2], in assay [12], in [13] and in assay [14]. The call in assay [4] and in assay [5] was inactive. For the same molecule, the max response in assay [11] was 19.9%; in [3], -1.7%; in [6] it was -0.777%; in [15], 2.63% (inactive). In addition, the activity change % (negative = inhibition) in [7] is 3.64% (inactive). For the same molecule, the Potency result in [8] and in assay [16] was “inactive” each time. The activation was -2.15% (inactive) in [9] and -0.318% (inactive) in assay [17].
For the molecule `O=C(O)c1ccc(Cl)c(Cl)c1`, the call in assay [1], in [2], in assay [12], in [13], in assay [4] and in assay [5] was inactive. In addition, the max response amounted to 20.7% in assay [11], 12.9% in [3] and 11.8% in assay [6]. The Potency entry in assay [18], in assay [8] and in assay [16] was “inactive” in each case. For the same molecule, in assay [7], the activity change % (negative = inhibition) was 2.03% (inactive). Moreover, the figures for the activation in assay [9] and in [17] were 3.05% (inactive) and 0.147% (inactive), respectively.
As for `C=Cc1ccc(C=C)cc1`, the call in [1], in assay [10], in [2], in assay [13], in assay [14] and in assay [4] was inactive. Also, the outcome in assay [5] was inactive. The max response in assay [11] was -5.46%; in assay [3], -1.02%; in assay [6], -3.44%; in [15] it was 16.7% (inactive). For the same molecule, the Potency result in assay [18], in [8] and in assay [16] was “inactive” in each case. Moreover, the activity change % (negative = inhibition) in [7] is -18.2% (inactive). Further, the activation in [17] was 0.161% (inactive).
Regarding `O=C1CCC(=O)O1`, the molecule was classed as inactive in assay [1], in assay [10], in [2], in [13], in assay [14] and in assay [4]. Besides, the molecule was called inactive in assay [5]. The max response is 24.1% in assay [11], 8.02% in [3], -8.25% in assay [6] and -2.46% (inactive) in [15]. The Potency entry in assay [18], in assay [8] and in assay [16] was “inactive” throughout. For the same molecule, the activity change % (negative = inhibition) in assay [7] was -21.6% (inactive). In addition, in [9], the activation was 0.572% (inactive).
Take `CC(=O)c1ccccn1`: the molecule was called inactive in assay [1], in assay [2], in [13], in assay [14], in [4] and in assay [5]. In addition, the max response in assay [11] is -20.6%; in assay [3], -4.17%; in assay [6], -3.87%; in assay [15] it was -5.68% (inactive). Also, the Potency entry in assay [18], in assay [8] and in assay [16] was “inactive” in each case. Moreover, the activity change % (negative = inhibition) in assay [7] was -7.89% (inactive). The activation in [9] is -1.74% (inactive); in assay [17], -1.25% (inactive).
